Here are results for six compounds from PubChem BioAssay (EPA / NIEHS).

Structures are written as SMILES. Inconclusive results are not listed. The source made the active and inactive calls. How the source made its calls, unless noted: active means hit-call score of the fitted dose curve at least 0.9, where 1 is the maximum; inactive means score below 0.9.

Assay [1] concerns the target Paired box protein Pax-6 (Homo sapiens) (UniProt P26367). Kind of assay: ATG_Pax6_CIS: Attagene CIS-FACTORIAL HepG2 Assay for human Paired Box 6 (PAX6) (AID 2282956). The conditions noted are these: HepG2 CIS-FACTORIAL PAX6 reporter transcription, RNA readout; actives raise or lower the signal. The procedure, abridged:
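HepG2 cells transiently transfected with multiplexed cis-promoter reporter units (endogenous TF activity) were dosed for 24 h. Reporter mRNA was quantified by RT-PCR, 6-FAM labeling, HpaI digestion and capillary electrophoresis; bidirectional fitting versus DMSO baseline.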

Assay [2] in a line: ATG_PXRE_CIS: Attagene CIS-FACTORIAL HepG2 Assay for human Pregnane X Receptor Element (PXRE) (AID 2282957). The following applies: HepG2 Attagene CIS-FACTORIAL PXRE reporter, mRNA; actives raise or lower the signal. The procedure, abridged: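 HepG2 cells transiently transfected with cis-regulated multiple reporter transcription units; endogenous factor activity measured as reporter mRNA 24 h after dosing. RT-PCR, fluorescent primer extension, HpaI digestion, capillary electrophoresis; bidirectional fit versus DMSO baseline.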

Assay [3] is described as follows: ATG_RORE_CIS: Attagene CIS-FACTORIAL HepG2 Assay for human RAR-related Orphan Receptor Element (RORE) (AID 2282959). The conditions noted are these: HepG2 Attagene cis-factorial RORE reporter, mRNA; actives raise or lower the signal. Summed up:
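HepG2 cells carrying transiently transfected cis-regulated reporter units; RORE-driven reporter mRNA quantified 24 h post-dosing by RT-PCR, 6-FAM primer extension, HpaI digestion and capillary electrophoresis. Bidirectional fit versus DMSO.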

Assay [4] concerns the target Transcription factor Sp1 (Homo sapiens) (UniProt P08047). The assay is described as follows: ATG_Sp1_CIS: Attagene CIS-FACTORIAL HepG2 Assay for human Specificity Protein 1 (Sp1) (AID 2282961). The following applies: HepG2 Sp1 cis-reporter transcription, actives raise or lower the signal. Summed up: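 HepG2 cells transiently transfected with multiplexed cis-regulated reporter constructs, chemical exposure 24 h. Reporter mRNA quantified by RT-PCR with capillary electrophoresis; bidirectional fit relative to DMSO.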

A short description of assay [5]: ATG_SREBP_CIS: Attagene CIS-FACTORIAL HepG2 Assay for human Sterol Regulatory Element Binding (SREBP) (AID 2282962). The conditions noted are these: HepG2 Attagene cis-factorial SREBP reporter, mRNA; actives raise or lower the signal. The procedure, abridged: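 HepG2 cells transiently transfected with multiplexed cis-element reporter units report endogenous transcription factor activity. After 24 h of chemical exposure, reporter mRNA was quantified by RT-PCR, 6-FAM labelling, HpaI digestion and capillary electrophoresis; bidirectional fits used DMSO as baseline.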

For assay [6], the target named is Signal transducer and activator of transcription 3 (Homo sapiens) (UniProt P40763). Kind of assay: ATG_STAT3_CIS: Attagene CIS-FACTORIAL HepG2 Assay for human Signal Transducer and Activator of Transcription 3 (STAT3) (AID 2282963). The conditions noted are these: HepG2, Attagene cis-factorial STAT3 reporter transcription; actives raise or lower the signal. The procedure, abridged: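 Values derive from bidirectional fits relative to DMSO of reporter mRNA levels, measured by RT-PCR with capillary electrophoresis, in HepG2 cells carrying transiently transfected cis-regulated reporter units and exposed 24 h.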
Signal transducer and activator of transcription 3 (Homo sapiens), sequence (P40763 whole entry, looked up): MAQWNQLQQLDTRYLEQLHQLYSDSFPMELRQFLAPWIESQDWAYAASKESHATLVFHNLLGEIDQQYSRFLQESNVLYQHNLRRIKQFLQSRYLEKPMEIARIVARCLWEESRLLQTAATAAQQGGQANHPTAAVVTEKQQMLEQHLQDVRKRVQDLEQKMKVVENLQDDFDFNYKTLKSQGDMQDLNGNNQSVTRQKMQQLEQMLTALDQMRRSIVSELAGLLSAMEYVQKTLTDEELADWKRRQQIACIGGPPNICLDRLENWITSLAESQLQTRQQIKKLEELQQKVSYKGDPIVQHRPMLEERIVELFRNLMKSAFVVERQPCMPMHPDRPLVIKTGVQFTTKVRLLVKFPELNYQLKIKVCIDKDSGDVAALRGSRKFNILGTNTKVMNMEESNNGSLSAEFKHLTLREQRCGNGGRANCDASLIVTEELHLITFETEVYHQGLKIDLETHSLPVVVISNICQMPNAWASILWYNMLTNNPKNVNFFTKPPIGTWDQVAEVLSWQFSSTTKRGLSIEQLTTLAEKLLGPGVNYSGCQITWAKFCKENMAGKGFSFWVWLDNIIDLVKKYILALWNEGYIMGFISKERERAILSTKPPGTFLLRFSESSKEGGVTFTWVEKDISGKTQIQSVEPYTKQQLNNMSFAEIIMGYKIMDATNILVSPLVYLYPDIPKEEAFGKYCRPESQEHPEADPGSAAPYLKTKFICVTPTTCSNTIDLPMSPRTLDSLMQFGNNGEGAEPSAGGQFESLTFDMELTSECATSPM

Assay [7] is described as follows: ATG_TA_CIS: Attagene CIS-FACTORIAL HepG2 Assay for human TA Basal Promoter (AID 2282964). The conditions noted are these: HepG2 Attagene CIS-factorial TA basal promoter reporter; actives raise or lower the signal. The procedure, abridged: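 Background-control readout: TA basal promoter reporter mRNA, fitted in both directions relative to DMSO. Measured by RT-PCR and capillary electrophoresis 24 hours after treating HepG2 human liver cells transiently carrying multiplexed cis-regulated reporter constructs.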

A short description of assay [8]: ATG_TCF_b_cat_CIS: Attagene CIS-FACTORIAL HepG2 Assay for human T-Cell-Factor with beta-catenin (TCF/b-cat) (AID 2282965). The following applies: HepG2 TCF/beta-catenin cis-reporter transcription, actives raise or lower the signal. Summed up: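 HepG2, transient MRTU transfection, cis-element-driven reporters (endogenous TFs). 24 h compound exposure. Readout: reporter mRNA by RT-PCR + 6-FAM primer extension, HpaI digest, capillary electrophoresis. Gain/loss fit vs DMSO baseline.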

Assay [9] is described as follows: ATG_TAL_CIS: Attagene CIS-FACTORIAL HepG2 Assay for human TAL Basal Promoter (AID 2282966).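 Further: background control endpoint measuring basal TAL promoter reporter mRNA not a specific factor.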 The conditions noted are these: HepG2 Attagene cis-factorial TAL promoter reporter; actives raise or lower the signal. Summed up: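 HepG2 cells were transiently transfected with promoter-driven multiplexed reporter units and dosed for 24 h. Reporter mRNA was measured by RT-PCR with capillary electrophoresis fluorescence; bidirectional fits used DMSO as baseline, serving as a background control.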

Assay [10] in a line: ATG_TGFb_CIS: Attagene CIS-FACTORIAL HepG2 Assay for human Transforming Growth Factor (TGF) (AID 2282967). The conditions noted are these: HepG2 Attagene CIS TGFb reporter, mRNA transcription; actives raise or lower the signal. Summed up: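 Endogenous TGFB1-linked transcription factor activity read as reporter mRNA via RT-PCR and capillary electrophoresis, 24 h after dosing transiently transfected HepG2 cells. Gain or loss of signal fitted relative to DMSO.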

Assay [11] can be described thus: ATG_VDRE_CIS: Attagene CIS-FACTORIAL HepG2 Assay for human Vitamin D Receptor Element (VDRE) (AID 2282968). The conditions noted are these: HepG2 VDRE cis-reporter transcription, actives raise or lower the signal. Summed up: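 Cell-based multiplexed reporter format in human liver HepG2 cells, 24 h post-dose. Fluorescence from capillary electrophoresis of reporter cDNA gives the signal, with DMSO as negative control and baseline.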

Assay [12] concerns the target X-box-binding protein 1 (Homo sapiens) (UniProt P17861). Kind of assay: ATG_Xbp1_CIS: Attagene CIS-FACTORIAL HepG2 Assay for human X-box Binding Protein 1 (XBP1) (AID 2282972). The conditions noted are these: HepG2 XBP1 cis-element reporter, Attagene multiplex; actives raise or lower the signal. The procedure, abridged: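 HepG2 cells transiently transfected with cis-regulated multiple reporter transcription units; endogenous transcription factor activity measured 24 hours after chemical dosing. Reporter mRNA quantified by RT-PCR, 6-FAM primer extension, HpaI digestion and capillary electrophoresis; bidirectional fitting versus DMSO.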

The nature of assay [13]: ATG_GAL4_TRANS: Attagene TRANS-FACTORIAL HepG2 Assay for GAL4 (Internal Marker) (AID 2282976; active means hit-call score of the fitted dose curve at least 0.9, where 1 is the maximum). The following applies: HepG2 Attagene TRANS GAL4 internal marker reporter. Summed up:
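HepG2 cells transiently transfected with multiplexed GAL4-UAS reporter constructs were dosed for 24 h. Reporter mRNA was measured by RT-PCR, 6-FAM primer extension, HpaI digestion and capillary electrophoresis, and gain of signal was fitted relative to DMSO.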

The nature of assay [14]: ATG_PPRE_CIS: Attagene CIS-FACTORIAL HepG2 Assay for human Peroxisome Proliferator-activated Response Element (PPRE) (AID 2282958). The conditions noted are these: HepG2 PPRE cis-element reporter, Attagene transcription factor profiling; actives raise or lower the signal. Summed up:
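HepG2 cells are transiently transfected with multiplexed cis-promoter reporter units to report endogenous PPAR activity. After 24 h dosing, reporter mRNA is read by RT-PCR and capillary electrophoresis. Fitting is bidirectional against DMSO.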

The target in assay [15] is Glucocorticoid receptor (Homo sapiens) (UniProt P04150). Kind of assay: ATG_GR_TRANS: Attagene TRANS-FACTORIAL HepG2 Assay for human Glucocorticoid Receptor (GR) (AID 2282978; active means hit-call score of the fitted dose curve at least 0.9, where 1 is the maximum;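 further: activators score as hits since higher reporter transcript over DMSO is fitted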). The following applies: HepG2 Attagene TRANS GR reporter, mRNA transcription. Summed up: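 HepG2 cells transiently transfected with GAL4-UAS reporter units and exogenous GR-Gal4 chimera, dosed 24 h. Reporter mRNA by RT-PCR, FAM labeling, HpaI digest and capillary electrophoresis; gain-of-signal fit versus DMSO.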
Glucocorticoid receptor (Homo sapiens), sequence (P04150 whole entry, looked up, the tested form may be a part): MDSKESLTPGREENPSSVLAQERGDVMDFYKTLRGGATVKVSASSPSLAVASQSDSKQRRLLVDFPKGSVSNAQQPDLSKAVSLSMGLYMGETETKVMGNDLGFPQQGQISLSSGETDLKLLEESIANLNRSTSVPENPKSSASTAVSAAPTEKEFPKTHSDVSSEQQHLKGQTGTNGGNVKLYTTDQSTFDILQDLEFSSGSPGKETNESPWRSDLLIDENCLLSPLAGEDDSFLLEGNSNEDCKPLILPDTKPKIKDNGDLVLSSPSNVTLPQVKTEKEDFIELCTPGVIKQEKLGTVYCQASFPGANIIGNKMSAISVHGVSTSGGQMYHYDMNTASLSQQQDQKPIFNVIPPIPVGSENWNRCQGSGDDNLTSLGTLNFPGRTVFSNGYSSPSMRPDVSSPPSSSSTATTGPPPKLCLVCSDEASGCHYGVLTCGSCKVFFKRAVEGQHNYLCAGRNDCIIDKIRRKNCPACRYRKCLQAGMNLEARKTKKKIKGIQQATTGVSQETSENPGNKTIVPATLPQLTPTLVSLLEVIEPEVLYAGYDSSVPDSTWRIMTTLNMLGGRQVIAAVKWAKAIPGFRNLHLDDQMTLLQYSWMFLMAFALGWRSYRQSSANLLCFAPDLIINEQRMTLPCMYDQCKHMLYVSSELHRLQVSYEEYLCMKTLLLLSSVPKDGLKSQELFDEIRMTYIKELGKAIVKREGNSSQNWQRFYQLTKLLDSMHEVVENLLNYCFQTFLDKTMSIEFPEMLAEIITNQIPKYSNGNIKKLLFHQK

A short description of assay [16]: ATG_Sox_CIS: Attagene CIS-FACTORIAL HepG2 Assay for human SRY-box transcription factor (SOX) (AID 2282960). The conditions noted are these: HepG2 Attagene cis-factorial SOX reporter, mRNA; actives raise or lower the signal. The procedure, abridged:
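HepG2 cells transiently transfected with multiple cis-regulated reporter units, then dosed for 24 h. Reporter mRNA quantified by RT-PCR, fluorescent labelling, HpaI digestion and capillary electrophoresis; bidirectional fit versus DMSO.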

Assay [17] in a line: ATG_M_19_TRANS: Attagene TRANS-FACTORIAL HepG2 Assay for M19 Transcription Factor (Internal Marker) (AID 2282974; active means hit-call score of the fitted dose curve at least 0.9, where 1 is the maximum). The conditions noted are these: HepG2 Attagene TRANS-FACTORIAL M19 internal marker reporter. The procedure, abridged: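 HepG2 transiently transfected with GAL4-UAS multiplex reporter constructs, exposed 24 h; reporter RNA quantified by RT-PCR, 6-FAM labeling, HpaI digestion and capillary electrophoresis; internal background marker fitted upward versus DMSO.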

Assay [18] deals with Nuclear receptor subfamily 1 group I member 3 (Homo sapiens) (UniProt Q14994). The assay is described as follows: ATG_CAR_TRANS: Attagene TRANS-FACTORIAL HepG2 Assay for human Constitutive Androstane Receptor (CAR) (AID 2282969; active means hit-call score of the fitted dose curve at least 0.9, where 1 is the maximum;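 further: activators raise reporter mRNA above DMSO so AC50 marks induction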). The conditions noted are these: HepG2 Attagene TRANS-FACTORIAL CAR reporter. The procedure, abridged: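 HepG2 cells transiently transfected with GAL4-UAS reporter units; TRANS format reads activity of exogenous chimeric NR-Gal4 protein. After 24 h dosing, reporter mRNA quantified by RT-PCR, 6-FAM labelling and capillary electrophoresis; gain of signal fitted against DMSO.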
Nuclear receptor subfamily 1 group I member 3 (Homo sapiens), sequence (Q14994 whole entry, looked up, the tested form may be a part): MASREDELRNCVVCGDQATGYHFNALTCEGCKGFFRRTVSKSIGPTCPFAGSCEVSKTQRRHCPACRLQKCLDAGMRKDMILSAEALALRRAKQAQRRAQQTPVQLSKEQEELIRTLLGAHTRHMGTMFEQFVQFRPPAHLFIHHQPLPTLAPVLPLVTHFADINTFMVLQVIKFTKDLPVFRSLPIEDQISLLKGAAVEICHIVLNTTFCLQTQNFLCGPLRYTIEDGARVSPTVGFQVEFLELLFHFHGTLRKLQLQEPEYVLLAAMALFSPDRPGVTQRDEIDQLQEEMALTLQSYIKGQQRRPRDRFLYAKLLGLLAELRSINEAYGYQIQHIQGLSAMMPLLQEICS

Transcription factor Sp1 (Homo sapiens), sequence (P08047 whole entry, looked up): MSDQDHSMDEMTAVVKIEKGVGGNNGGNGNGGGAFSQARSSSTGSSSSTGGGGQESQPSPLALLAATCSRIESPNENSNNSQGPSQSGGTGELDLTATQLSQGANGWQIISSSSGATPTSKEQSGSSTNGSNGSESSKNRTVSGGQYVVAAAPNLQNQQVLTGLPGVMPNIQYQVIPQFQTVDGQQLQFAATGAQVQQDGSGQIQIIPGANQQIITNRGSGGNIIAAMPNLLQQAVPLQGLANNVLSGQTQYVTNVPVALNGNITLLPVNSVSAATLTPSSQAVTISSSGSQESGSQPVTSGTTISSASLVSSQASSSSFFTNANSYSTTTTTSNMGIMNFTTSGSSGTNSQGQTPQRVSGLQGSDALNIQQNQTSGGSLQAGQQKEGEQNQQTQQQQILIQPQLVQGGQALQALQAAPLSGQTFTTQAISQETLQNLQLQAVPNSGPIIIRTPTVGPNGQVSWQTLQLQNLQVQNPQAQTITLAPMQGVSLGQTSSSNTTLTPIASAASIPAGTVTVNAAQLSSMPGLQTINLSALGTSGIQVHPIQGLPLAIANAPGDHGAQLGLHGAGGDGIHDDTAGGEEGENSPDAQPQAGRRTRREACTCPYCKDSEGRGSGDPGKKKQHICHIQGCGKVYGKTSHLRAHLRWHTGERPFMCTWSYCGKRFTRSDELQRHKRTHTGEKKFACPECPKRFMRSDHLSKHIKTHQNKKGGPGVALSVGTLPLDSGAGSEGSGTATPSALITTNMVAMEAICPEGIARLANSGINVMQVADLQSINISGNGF
Paired box protein Pax-6 (Homo sapiens), sequence (P26367 whole entry, looked up): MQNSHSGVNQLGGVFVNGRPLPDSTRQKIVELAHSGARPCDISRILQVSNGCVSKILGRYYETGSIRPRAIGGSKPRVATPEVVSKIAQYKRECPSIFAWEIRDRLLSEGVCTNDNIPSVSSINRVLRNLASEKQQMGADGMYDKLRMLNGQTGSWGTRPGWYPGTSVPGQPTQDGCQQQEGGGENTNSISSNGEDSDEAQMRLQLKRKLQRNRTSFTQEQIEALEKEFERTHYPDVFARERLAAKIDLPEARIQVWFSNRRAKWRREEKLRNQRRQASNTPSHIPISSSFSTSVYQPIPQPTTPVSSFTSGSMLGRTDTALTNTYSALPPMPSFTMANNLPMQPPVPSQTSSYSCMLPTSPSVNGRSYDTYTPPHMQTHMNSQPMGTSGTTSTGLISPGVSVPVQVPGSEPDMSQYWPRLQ
X-box-binding protein 1 (Homo sapiens), sequence (P17861 whole entry, looked up): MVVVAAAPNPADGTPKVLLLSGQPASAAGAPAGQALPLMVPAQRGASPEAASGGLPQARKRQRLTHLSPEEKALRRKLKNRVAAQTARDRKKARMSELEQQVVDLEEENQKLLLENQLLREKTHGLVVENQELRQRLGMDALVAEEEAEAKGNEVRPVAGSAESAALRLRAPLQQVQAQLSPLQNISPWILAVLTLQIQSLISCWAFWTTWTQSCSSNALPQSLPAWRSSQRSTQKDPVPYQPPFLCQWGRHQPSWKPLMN

With `CC(=O)OC[C@H]1O[C@@](COC(C)=O)(O[C@H]2O[C@H](COC(C)=O)[C@@H](OC(C)=O)[C@H](OC(C)=O)[C@H]2OC(C)=O)[C@@H](OC(C)=O)[C@@H]1OC(C)=O`, the compound was called inactive in [1], in [3], in assay [4], in assay [5], in assay [6] and in assay [7]. Further, the result in assay [8], in assay [9], in assay [10], in assay [11], in assay [12] and in assay [13] was inactive. Besides, in [2], the AC50 (as a rule, the concentration giving half of the maximal activity seen) is 20.1 µM (active).

On to `O=C1CCC(N2C(=O)c3ccccc3C2=O)C(=O)N1` (stereo unspecified), for which the call in [1], in assay [2], in assay [14], in [4], in assay [5] and in assay [6] was inactive. The result in assay [7], in assay [8], in assay [9], in assay [10], in assay [12] and in [13] was inactive. In addition, the compound was called inactive in [15].

`CCC(C)(C)C(=O)O[C@H]1C[C@@H](C)C=C2C=C[C@H](C)[C@H](CC[C@@H]3C[C@@H](O)CC(=O)O3)[C@H]21`: the outcome in assay [1], in assay [14], in assay [3], in [16], in assay [4] and in assay [6] was inactive. Also, the outcome in [7], in [8], in assay [9], in assay [10], in assay [11] and in assay [12] was inactive. Besides, the outcome in assay [17], in [13] and in assay [15] was inactive. For the same compound, in [5], the AC50 is 0.0317 µM (active).

In the case of `Nc1ccc(Nc2ccccc2)cc1`, the compound was called inactive in assay [1], in assay [2], in [3], in assay [16], in assay [4] and in assay [5]. Further, the result in assay [6], in assay [7], in assay [8], in [9], in [10] and in assay [12] was inactive. Further, the outcome in assay [17] was inactive.

Consider `Nc1cccc(N)c1`, for which the result in [1], in assay [2], in assay [3], in assay [4], in assay [5] and in assay [6] was inactive. Further, the compound was called inactive in assay [7], in assay [8], in assay [9], in assay [10], in assay [11] and in [12]. Further, the outcome in [17] was inactive.

On to `O=C(O)CC(O)C(=O)O` (stereo unspecified), for which the outcome in assay [1], in assay [2], in assay [3], in assay [4], in assay [5] and in assay [6] was inactive. For the same compound, the compound was called inactive in [7], in assay [8], in assay [9], in assay [10], in assay [11] and in assay [18]. Also, the compound was called inactive in assay [12].
